Assay results published in the supplement of paper PMC11732987, “Enantioselective OTUD7B fragment discovery through chemoproteomics screening and high-throughput optimisation” (Communications Chemistry, 2025).

Columns and labels:
Test in all cases: log2 ratio of Biotin-Ahx-Ub-VS probe labelling (fragment/DMSO); higher = less target engagement (more negative = stronger competition), active = hit call of the paper (q ≤ 0.05, log2 ratio ≤ -1)
Conditions in all cases: compound concentration: 200 uM; treatment time: 3 h
USP19 = biological target: T1, USP19 (UniProt O94966)
T1 sequence (whole entry): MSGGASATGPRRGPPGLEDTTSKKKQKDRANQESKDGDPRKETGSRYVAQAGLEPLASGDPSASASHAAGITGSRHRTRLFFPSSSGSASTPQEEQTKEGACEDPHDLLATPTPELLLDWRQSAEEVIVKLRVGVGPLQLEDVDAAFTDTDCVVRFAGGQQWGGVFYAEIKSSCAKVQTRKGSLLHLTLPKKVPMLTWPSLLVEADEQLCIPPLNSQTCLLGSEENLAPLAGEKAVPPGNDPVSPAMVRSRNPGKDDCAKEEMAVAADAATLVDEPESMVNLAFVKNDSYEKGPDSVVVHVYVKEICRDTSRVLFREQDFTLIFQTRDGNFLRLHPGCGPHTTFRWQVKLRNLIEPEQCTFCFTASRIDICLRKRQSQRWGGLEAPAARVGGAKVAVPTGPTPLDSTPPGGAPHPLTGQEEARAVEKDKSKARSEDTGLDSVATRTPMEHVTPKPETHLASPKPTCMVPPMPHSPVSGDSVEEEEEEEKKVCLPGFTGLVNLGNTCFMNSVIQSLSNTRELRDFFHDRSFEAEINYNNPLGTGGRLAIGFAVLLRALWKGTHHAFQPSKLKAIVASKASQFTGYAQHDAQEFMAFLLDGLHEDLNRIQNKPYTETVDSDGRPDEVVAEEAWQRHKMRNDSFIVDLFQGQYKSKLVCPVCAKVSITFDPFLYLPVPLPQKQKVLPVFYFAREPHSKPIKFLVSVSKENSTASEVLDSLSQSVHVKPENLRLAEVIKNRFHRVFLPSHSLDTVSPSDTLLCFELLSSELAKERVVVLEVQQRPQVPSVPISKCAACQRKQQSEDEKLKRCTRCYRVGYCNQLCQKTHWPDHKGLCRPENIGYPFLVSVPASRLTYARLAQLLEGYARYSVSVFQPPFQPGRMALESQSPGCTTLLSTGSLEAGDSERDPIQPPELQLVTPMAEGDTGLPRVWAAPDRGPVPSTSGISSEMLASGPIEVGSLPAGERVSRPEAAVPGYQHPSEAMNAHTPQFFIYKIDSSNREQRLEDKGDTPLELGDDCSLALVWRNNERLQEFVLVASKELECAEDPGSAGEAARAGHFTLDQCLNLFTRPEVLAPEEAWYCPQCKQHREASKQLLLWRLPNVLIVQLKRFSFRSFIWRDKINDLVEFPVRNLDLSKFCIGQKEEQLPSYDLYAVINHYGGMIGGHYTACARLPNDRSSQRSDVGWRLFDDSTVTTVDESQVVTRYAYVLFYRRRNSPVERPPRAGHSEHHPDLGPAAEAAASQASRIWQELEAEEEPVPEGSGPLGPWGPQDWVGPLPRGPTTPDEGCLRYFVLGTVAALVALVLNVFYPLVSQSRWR
Summary of the method: (§1)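 Global-median-normalised Spectronaut label-free quantities were compared by unpaired t-test, and values are average log2 ratios of fragment over vehicle. Only proteins with ≥2 unique peptides were used. HEK293T lysate (495 µg per sample) was treated in triplicate with fragment at 200 µM or vehicle for 3 h and then with Biotin-Ahx-Ub-VS at 0.5 µM final for 1 h. Labelled DUBs were then NeutrAvidin-enriched, digested with LysC and trypsin, and run by diaPASEF LC-MS/MS.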

USP24 = USP24 (UniProt Q9UPU5)
Summary of the method: as §1

USP25 = biological target: T2, USP25 (UniProt Q9UHP3)
T2 sequence (whole entry): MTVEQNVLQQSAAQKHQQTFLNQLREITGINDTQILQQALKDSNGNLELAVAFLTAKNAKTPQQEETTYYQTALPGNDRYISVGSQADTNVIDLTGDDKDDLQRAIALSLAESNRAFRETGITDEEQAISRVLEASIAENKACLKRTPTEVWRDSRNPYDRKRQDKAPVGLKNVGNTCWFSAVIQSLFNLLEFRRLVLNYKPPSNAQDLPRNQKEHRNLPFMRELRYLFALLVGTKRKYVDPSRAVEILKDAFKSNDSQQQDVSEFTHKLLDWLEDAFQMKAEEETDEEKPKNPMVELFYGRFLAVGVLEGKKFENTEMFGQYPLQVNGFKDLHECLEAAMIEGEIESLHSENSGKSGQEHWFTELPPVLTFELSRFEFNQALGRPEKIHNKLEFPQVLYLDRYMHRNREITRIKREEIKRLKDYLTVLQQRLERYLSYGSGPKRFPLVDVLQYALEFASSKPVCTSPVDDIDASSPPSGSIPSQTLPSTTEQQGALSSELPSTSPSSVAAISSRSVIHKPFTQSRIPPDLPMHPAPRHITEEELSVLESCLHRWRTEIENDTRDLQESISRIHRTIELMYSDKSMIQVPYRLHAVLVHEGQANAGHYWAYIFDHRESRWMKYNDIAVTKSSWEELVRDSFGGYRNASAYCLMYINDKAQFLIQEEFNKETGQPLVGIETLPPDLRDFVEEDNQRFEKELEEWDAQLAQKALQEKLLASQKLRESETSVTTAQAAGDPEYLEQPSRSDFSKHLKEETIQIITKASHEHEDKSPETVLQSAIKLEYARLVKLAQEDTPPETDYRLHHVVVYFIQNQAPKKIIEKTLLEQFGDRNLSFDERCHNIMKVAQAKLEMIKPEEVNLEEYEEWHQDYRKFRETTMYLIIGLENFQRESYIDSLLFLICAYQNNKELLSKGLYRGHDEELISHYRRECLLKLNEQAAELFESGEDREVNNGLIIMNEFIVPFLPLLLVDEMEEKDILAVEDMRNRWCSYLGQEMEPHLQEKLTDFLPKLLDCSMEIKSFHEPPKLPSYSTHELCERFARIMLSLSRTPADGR
Summary of the method: as §1

USP28 = biological target: T3, USP28 (UniProt Q96RU2)
T3 sequence (whole entry): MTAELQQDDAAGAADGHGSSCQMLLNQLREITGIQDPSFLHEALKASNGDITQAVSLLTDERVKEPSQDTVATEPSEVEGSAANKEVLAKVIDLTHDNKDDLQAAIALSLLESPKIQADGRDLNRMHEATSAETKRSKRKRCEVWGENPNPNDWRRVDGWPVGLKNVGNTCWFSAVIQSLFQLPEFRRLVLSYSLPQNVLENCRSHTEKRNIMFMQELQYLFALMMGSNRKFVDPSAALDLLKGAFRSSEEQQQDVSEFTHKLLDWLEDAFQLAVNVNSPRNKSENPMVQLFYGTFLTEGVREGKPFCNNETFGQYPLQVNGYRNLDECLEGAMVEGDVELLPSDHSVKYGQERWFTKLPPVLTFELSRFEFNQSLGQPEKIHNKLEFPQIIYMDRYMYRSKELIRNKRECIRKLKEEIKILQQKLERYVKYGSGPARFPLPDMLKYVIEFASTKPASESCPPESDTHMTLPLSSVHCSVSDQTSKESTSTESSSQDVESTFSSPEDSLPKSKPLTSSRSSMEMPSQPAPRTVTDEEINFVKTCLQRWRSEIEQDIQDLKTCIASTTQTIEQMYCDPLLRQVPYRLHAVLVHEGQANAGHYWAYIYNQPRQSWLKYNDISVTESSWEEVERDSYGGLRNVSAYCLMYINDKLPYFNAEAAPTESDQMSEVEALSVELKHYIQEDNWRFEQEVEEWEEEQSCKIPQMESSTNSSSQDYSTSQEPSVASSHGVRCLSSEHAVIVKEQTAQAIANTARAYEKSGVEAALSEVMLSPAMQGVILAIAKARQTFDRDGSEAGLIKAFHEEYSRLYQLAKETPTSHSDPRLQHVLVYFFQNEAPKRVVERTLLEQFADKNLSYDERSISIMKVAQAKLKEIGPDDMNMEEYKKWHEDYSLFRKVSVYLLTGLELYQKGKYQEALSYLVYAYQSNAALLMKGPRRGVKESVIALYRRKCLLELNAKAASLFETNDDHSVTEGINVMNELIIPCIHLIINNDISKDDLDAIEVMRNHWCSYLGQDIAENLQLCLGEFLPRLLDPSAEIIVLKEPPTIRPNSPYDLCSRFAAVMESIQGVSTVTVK
Summary of the method: as §1

Measured: log2 ratio of Biotin-Ahx-Ub-VS probe labelling

Sequence of USP24 (Q9UPU5 whole entry): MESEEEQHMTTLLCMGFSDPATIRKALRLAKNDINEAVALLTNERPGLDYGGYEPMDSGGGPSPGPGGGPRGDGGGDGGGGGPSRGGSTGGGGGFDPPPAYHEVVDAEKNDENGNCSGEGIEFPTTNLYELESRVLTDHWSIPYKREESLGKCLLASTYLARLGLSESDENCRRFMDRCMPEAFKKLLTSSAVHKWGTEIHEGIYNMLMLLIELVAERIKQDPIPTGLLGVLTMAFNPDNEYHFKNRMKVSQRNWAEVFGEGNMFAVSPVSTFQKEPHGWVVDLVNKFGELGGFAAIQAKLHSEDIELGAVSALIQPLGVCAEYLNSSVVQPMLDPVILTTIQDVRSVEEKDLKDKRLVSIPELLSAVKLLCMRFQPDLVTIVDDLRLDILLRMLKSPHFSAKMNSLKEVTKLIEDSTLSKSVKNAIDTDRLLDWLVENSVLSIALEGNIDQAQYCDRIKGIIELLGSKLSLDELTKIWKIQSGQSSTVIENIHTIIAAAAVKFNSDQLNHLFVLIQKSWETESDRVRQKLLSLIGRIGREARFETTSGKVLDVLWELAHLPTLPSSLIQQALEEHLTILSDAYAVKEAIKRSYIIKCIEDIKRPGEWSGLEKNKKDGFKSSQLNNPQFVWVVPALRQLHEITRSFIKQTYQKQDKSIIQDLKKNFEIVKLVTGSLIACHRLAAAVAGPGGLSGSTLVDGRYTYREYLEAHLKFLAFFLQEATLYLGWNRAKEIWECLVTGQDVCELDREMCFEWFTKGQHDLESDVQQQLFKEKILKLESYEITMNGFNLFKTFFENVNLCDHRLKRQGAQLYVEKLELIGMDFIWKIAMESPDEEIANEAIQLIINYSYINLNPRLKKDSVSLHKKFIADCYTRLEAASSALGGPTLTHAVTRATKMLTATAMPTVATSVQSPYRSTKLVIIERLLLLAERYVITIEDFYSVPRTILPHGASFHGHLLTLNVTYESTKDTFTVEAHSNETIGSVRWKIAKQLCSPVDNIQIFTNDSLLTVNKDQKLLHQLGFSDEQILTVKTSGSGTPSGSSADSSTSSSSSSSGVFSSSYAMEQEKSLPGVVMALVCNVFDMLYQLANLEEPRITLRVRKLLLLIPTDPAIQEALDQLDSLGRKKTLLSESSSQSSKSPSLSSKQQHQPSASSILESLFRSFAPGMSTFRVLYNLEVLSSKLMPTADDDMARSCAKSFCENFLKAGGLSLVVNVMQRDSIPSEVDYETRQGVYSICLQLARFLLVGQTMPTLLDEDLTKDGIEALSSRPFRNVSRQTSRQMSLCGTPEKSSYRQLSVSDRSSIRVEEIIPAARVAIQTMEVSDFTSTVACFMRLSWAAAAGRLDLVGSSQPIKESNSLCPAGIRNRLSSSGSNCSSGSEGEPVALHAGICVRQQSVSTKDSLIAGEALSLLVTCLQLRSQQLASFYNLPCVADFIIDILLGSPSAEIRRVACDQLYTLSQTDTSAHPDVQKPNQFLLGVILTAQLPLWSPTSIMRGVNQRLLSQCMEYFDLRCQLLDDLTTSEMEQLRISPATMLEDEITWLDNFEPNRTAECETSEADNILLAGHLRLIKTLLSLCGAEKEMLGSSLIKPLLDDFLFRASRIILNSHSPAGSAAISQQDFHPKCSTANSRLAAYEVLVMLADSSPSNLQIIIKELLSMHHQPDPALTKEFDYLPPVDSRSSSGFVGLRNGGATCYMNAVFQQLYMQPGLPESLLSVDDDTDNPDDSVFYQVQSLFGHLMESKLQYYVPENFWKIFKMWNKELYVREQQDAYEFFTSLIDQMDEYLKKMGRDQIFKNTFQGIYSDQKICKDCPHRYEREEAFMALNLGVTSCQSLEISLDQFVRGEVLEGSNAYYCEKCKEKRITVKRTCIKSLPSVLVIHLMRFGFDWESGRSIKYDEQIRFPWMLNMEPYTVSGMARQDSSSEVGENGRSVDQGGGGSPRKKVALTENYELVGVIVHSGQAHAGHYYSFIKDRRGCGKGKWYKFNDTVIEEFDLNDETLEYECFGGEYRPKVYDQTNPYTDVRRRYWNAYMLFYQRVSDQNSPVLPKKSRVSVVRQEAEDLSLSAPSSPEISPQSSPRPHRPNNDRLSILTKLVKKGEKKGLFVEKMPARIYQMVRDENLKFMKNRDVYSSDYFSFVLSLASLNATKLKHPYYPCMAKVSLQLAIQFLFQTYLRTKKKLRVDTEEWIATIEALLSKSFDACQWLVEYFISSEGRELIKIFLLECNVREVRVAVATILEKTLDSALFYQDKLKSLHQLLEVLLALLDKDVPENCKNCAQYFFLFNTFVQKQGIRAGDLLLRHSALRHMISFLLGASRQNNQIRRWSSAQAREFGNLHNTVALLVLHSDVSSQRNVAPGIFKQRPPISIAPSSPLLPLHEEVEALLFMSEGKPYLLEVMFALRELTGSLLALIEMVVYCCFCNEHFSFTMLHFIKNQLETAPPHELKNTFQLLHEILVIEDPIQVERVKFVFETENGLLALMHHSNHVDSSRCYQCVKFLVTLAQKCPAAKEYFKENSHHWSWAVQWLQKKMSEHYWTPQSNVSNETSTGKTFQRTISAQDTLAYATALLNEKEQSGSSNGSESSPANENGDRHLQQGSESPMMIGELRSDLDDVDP

Cl.O=C(CCl)N[C@H]1C[C@@H](n2cccn2)C1
inactive: USP19 -0.157 | USP24 -0.464 | USP25 -0.201 | USP28 -0.188
